40 compounds from PubChem BioAssay (Tox21) can be followed below.

Values without a mark were called inactive. Records with an inconclusive call do not appear. Entries that show only a call come without a potency. The source made the active and inactive calls. Calls come from the whole dose curve.

Chain of Acetylcholinesterase (Homo sapiens) (P22303 whole entry, looked up): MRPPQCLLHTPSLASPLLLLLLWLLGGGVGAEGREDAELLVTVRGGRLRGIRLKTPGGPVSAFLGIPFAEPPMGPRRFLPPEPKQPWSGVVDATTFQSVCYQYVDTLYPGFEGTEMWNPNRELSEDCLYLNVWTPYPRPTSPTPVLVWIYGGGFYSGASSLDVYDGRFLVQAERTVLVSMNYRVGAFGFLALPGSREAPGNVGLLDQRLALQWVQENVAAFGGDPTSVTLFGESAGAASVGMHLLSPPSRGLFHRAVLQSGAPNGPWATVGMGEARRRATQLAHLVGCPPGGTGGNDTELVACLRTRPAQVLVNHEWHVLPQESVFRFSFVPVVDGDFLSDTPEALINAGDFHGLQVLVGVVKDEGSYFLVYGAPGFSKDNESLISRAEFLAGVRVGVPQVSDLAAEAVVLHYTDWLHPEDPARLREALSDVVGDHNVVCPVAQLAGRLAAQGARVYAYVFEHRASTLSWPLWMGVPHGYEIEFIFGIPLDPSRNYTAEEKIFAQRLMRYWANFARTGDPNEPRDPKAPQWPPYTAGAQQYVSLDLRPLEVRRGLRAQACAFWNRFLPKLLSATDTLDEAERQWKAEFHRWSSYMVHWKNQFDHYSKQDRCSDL

The target in one assay is Acetylcholinesterase (Homo sapiens) (UniProt P22303). The assay can be described thus: Acetylcholinesterase (AChE) small molecule antagonists: fluorescence cell-based qHTS assay (AID 1347398). Note: nearly all actives have a fitted effect of over 50% in size. Particulars: SH-SY5Y cells; Potency: AChE activity; outcome: AChE activity; series mostly up to 115 µM. The procedure, abridged:
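Homogeneous quantitative HTS format. SH-SY5Y cells seeded at 2,000 per well settle overnight at 37 C. Compound pretreatment runs 30 min (37 C, 5% CO2); substrate/probe mix then reacts 40 min at RT before reading 490/520 nm.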
(In qHTS, concentration-response curves come from the screen itself.)
With `Cc1cc(O)cc2c1O[C@](C)(CCC[C@H](C)CCC[C@H](C)CCCC(C)C)CC2`, the Potency entry is “inactive”.

Turning to `COC(=O)c1ccc(C(=O)OC)c(C(=O)OC)c1`, the Potency result was “inactive”.

For the compound `Nc1c(I)cc(I)c(C(=O)N(CCC(=O)O)c2ccccc2)c1I`, the Potency entry was “inactive”.

In the case of `C=C1C[C@H]2[C@@H]3C=C(C)C4=CC(=O)CC[C@]4(C)[C@H]3CC[C@]2(C)[C@@]1(OC(C)=O)C(C)=O`, the Potency entry is “inactive”.

As to `CCC(C)c1cc(C(C)(C)C)c(O)c(C(C)(C)C)c1` (stereo not given), the Potency entry is “inactive”.

With `CCCCCCCCSCC`, the Potency result is “inactive”.

With `O=C(OCC1(COC(=O)c2cccnc2)CCCC(COC(=O)c2cccnc2)(COC(=O)c2cccnc2)C1O)c1cccnc1`, the Potency result was “inactive”.

For the compound `Cc1ccc(C)c(S(=O)(=O)O)c1`, the Potency result was “inactive”.

In the case of `CC1(C)S[C@@H]2[C@H](NC(=O)[C@H](N)c3ccccc3)C(=O)N2[C@H]1C(=O)O`, the Potency result is “inactive”.

As to `CC(=O)CC(C)=O`, the Potency entry was “inactive”.

In the case of `CCS(=O)(=O)CCn1c([N+](=O)[O-])cnc1C`, the Potency entry was “inactive”.

`CC(C)(C)c1cc(/C=C2\SC(=N)NC2=O)cc(C(C)(C)C)c1O`: the compound was called inactive.

In the case of `COc1ccc(/C(C)=C/C(=O)O)c(OC)c1`, the Potency result is “inactive”.

On to `Nc1ccc2cc(S(=O)(=O)O)ccc2c1`, for which the Potency entry is “inactive”.

Turning to `COC(=O)c1cc(Cl)ccc1NS(=O)(=O)C(F)(F)F`, the Potency result is “inactive”.

Take `OCC(CO)(CO)CO`: the Potency result was “inactive”.

For `COc1ccccc1Oc1c(NS(=O)(=O)c2ccc(C(C)(C)C)cc2)nc(-c2ncccn2)nc1OCCO`, the Potency entry was “inactive”.

For the compound `C/C=C/c1ccc(OC)c(OC)c1`, the Potency entry is “inactive”.

With `O=C(Cl)c1ccc([N+](=O)[O-])cc1`, the Potency result was “inactive”.

For another assay the target is unchanged. The assay can be described thus: Acetylcholinesterase (AChE) small molecule antagonists: enzyme-based qHTS assay with human liver microsomes (AID 1347399). Note: nearly all actives have a fitted effect of over 60% in size. Particulars: Potency: qHTS inhibition; outcome: qHTS inhibition; series mostly up to 115 µM. The procedure, abridged: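 Recombinant human AChE (50 mU/mL in the enzyme mix) and human liver microsomes (0.25 mg/mL final) were preincubated with compound and NADPH (0.25 mg/mL final) for 30 min at 37 C. Acetylthiocholine/DTNB was then added; thiocholine was read colorimetrically after 10 min at room temperature.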
For `CCCCCCOC(=O)CCCCCCCC(=O)OCCCCCC`, the Potency result is “inactive”.

For the compound `C[N+](C)(C)CC(O)CCl` (stereo not given), the Potency result is “inactive”.

Consider `CC(C)(C)c1n[nH]c(=S)n(N)c1=O`, for which the Potency result is “inactive”.

As for `O=[N+]([O-])c1cccc(Cl)c1`, the Potency result was “inactive”.

For `CN(C)c1ccc(C2(c3ccc(N(C)C)cc3)OC(=O)c3cc(N(C)C)ccc32)cc1`, the Potency entry was “inactive”.

Consider `Nc1c(CC(=O)O)cccc1C(=O)c1ccc(Br)cc1`, for which the Potency result was “inactive”.

For `CC1CCCCC1`, the Potency entry is “inactive”.

As for `O=C(Nc1ccccc1)OCC(CN1CCCCC1)OC(=O)Nc1ccccc1` (stereo not given), the Potency entry is “inactive”.

Take `CCOC=C(C(=O)OCC)C(=O)OCC`: the Potency entry is “inactive”.

Take `Cc1cn([C@@H]2O[C@H](CO)[C@@H](O)[C@@H]2F)c(=O)[nH]c1=O`: the Potency result is “inactive”.

Consider `CCCCOC(=O)[C@H](C)O`, for which the Potency entry was “inactive”.

For `COc1cc2c(c(OC)c1OC)-c1ccc(OC)c(=O)cc1[C@@H](NC(C)=O)CC2`, the Potency entry was “inactive”.

For `Nc1ccc(S(=O)(=O)Nc2ccnn2-c2ccccc2)cc1`, the activity change, negative = inhibition was -0.674% [at 23.6 µM].

Take `CN(C)[C@@H]1C(=O)C(C(=O)NCN2CCCC2)=C(O)[C@@]2(O)C(=O)C3=C(O)c4c(O)cccc4[C@@](C)(O)C3C[C@@H]12` (stereo not given in full): the Potency entry was “inactive”.

Take `Nc1ccncc1N`: the Potency entry was “inactive”.

With `CC(=O)c1ccc2ccccc2c1`, the Potency result is “inactive”.

For the compound `C#C[C@]1(O)CC[C@H]2[C@@H]3CCc4cc(OC)ccc4[C@H]3CC[C@@]21C`, the Potency result was “inactive”.

With `CCCOC(=O)CCCCC(=O)OCCC`, the Potency result is “inactive”.

With `Cc1ncc(CO)c(C=O)c1O`, the Potency entry was “inactive”.

As to `CNC1CCCN(c2c(F)cc3c(=O)c(C(=O)O)cn(C4CC4)c3c2OC)C1` (stereo not given), the Potency result is “inactive”.

As to `Clc1ccc2c(Cl)ccnc2c1`, the Potency entry is “inactive”.

For the compound `Cc1cc(O)cc2c1O[C@](C)(CCC[C@H](C)CCC[C@H](C)CCCC(C)C)CC2`, the Potency result is “inactive”.

For `COC(=O)c1ccc(C(=O)OC)c(C(=O)OC)c1`, the Potency result was “inactive”.

`Nc1c(I)cc(I)c(C(=O)N(CCC(=O)O)c2ccccc2)c1I`: the Potency entry was “inactive”.

Regarding `C=C1C[C@H]2[C@@H]3C=C(C)C4=CC(=O)CC[C@]4(C)[C@H]3CC[C@]2(C)[C@@]1(OC(C)=O)C(C)=O`, the Potency result was “inactive”.

As for `CCC(C)c1cc(C(C)(C)C)c(O)c(C(C)(C)C)c1` (stereo not given), the Potency result is “inactive”.

Regarding `CCCCCCCCSCC`, the Potency entry was “inactive”.

Take `O=C(OCC1(COC(=O)c2cccnc2)CCCC(COC(=O)c2cccnc2)(COC(=O)c2cccnc2)C1O)c1cccnc1`: the Potency result is “inactive”.

Regarding `Cc1ccc(C)c(S(=O)(=O)O)c1`, the Potency result is “inactive”.

`CC1(C)S[C@@H]2[C@H](NC(=O)[C@H](N)c3ccccc3)C(=O)N2[C@H]1C(=O)O`: the Potency result was “inactive”.

Regarding `CC(=O)CC(C)=O`, the Potency entry is “inactive”.

Consider `CCS(=O)(=O)CCn1c([N+](=O)[O-])cnc1C`, for which the Potency entry is “inactive”.

Consider `CC(C)(C)c1cc(/C=C2\SC(=N)NC2=O)cc(C(C)(C)C)c1O`, for which the compound was called inactive.

On to `COc1ccc(/C(C)=C/C(=O)O)c(OC)c1`, for which the Potency entry was “inactive”.

On to `Nc1ccc2cc(S(=O)(=O)O)ccc2c1`, for which the Potency entry was “inactive”.

In the case of `COC(=O)c1cc(Cl)ccc1NS(=O)(=O)C(F)(F)F`, the Potency result was “inactive”.
